# Experimental data reported in PubChem BioAssay AID1508600 (Functional Genomics Laboratory (NCATS/FGL), 2020).
# Out of some 53,000 sequences screened, about 3,700 (7%) were called active. This excerpt belongs to a sample that is enriched for actives. Values without a mark were called inactive.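 Rule for the calls: active = gene knockdowns whose robust z-score for IL-1 alpha signal is at least 2 or at most -2, so actives lie on both sides; inactive = the rest.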
# Test: Components of the Cytosolic LPS Sensing Pathway: Gene Identification via Genome-wide siRNA Screen;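 note: robust z of the log signal after scaling to non-targeting control siRNA wells of the plate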
# Settings: RAW264.7 macrophages, IL-1a HTRF, actives lie on both sides, screened at 100 nM (by protocol), cells primed 5 h with Pam3CSK4 first
# In short: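 RAW264.7 mouse macrophages reverse-transfected with single siRNAs (100 nM final) for 48h, primed with Pam3CSK4 for 5 hours, then transfected with LipidA for 24 hour. Supernatant IL-1a read by HTRF; values normalized to negative-control median, log-transformed robust z-scores.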
row,Sequence,z-score
1,CGACCUAACCAACAUGCUUTT against Asap3,0.0248
2,GCCUUUUAAUAGAUGUCAUTT against Vta1,-0.201
3,CCUGAUCUUGCACUCGAUGTT against Tbx6,0.422
4,GGUAGCAGUUGCUUUAAUATT against Siah2,2.65 (active)
5,GCUUUGUGAUGGAUUACUATT against Ccl4,1.85
6,CGGUAUGUUAUUUUGGUUGTT against Fam216a,-0.236
7,GCCACCAGUGAAUAAUACATT against Hyal6,0.459
8,GGAAGACAAUCGCUGCGUGTT against Tet3,0.927
9,GGAAUUUUUAGGAAUGGUGTT against Slc35f2,-1.38
10,GGGCAAGAGAGUAGAACUGTT against Ambra1,0.383
11,CGACUCUUGCCUGUUCGUGTT against Adamtsl5,-2.48 (active)
12,GGAAGAAUCGUUUAUGACATT against Ppp4r2,0.73
13,GCAAUAAGGGCAUUAUAAATT against Wdhd1,-0.407
14,CCCAUACUAAAAUUGUUGATT against Adam29,0.253
15,GGAUCGAAUCAGGAAUGAATT against Nphs1,1.39
16,GGAAUUGUAGAAAGUGUUGTT against Adh4,1.66
17,GGACUGAUGGAUCCUUCCATT against Krtcap3,-2.12 (active)
18,GGAGUCUUGUAAUGAGCUUTT against Zfp54,0.898
19,GCAUUGUCAUGAUACAACATT against Fem1b,0.793
20,GCAGGUUCAGGCAGUAAUUTT against Kpna4,3.78 (active)
21,CCCAUGUCGUGACAUCACATT against Slc26a7,-2.93 (active)
22,GGCAAAGGACUUCAUGGCUTT against B4galt4,-1.42

row,Sequence,z-score
1,CGAGUUCAAACCGUCCUCUTT against Sdhc,0.105
2,GGAUGAUGAAUGCAAUUAATT against Eed,-0.882
3,GCGAAUAUCCAACCUAUCUTT against Itgb7,-0.687
4,GGACUCUUCAGCUUCCAGUTT against Uts2,-0.0543
5,GCGGCACUUUAUCAUUAUCTT against Hint3,0.398
6,GCAAUUACCAGUAUGCUACTT against Tbx19,0.914
7,GGACAAGAUUGUAUCUGCATT against Olfr1507,-0.56
8,GCUGACUCUUAGAUAAAUATT against Seh1l,-0.81
9,GGUUAUUUCGGGAGAUAAGTT against Nudcd1,-0.351
10,CCCAAGUGGUAAGAUUGGUTT against Rps3,0.123
11,CCAUGGCCUAGAGCUGGAUTT against Unc5cl,0.315
12,GGCACUCUCAGCUUUUGACTT against Olfr2,-2.43 (active)
13,GGGAAGUUCAUAUUGAUCCTT against Gsdma,0.691
14,GGUAGAAUUGUGAUCUCAGTT against Bco2,-0.411
15,GGAAGUCGGGCAAAUACAATT against Tacstd2,5.77 (active)
16,GGAGAUCAUGUCAAAAAAGTT against Ibtk,-0.848
17,GCUACCAUUUGAUCAGUUUTT against Entpd1,0.665
18,GUAUUAAGACCAAACAGAUTT against Olfr623,-0.497
19,GUCCGUCUCGGAGAAAUGUTT against Ccdc106,-2.28 (active)
20,GCUGCAUCUAAAGCCUUAATT against Olfr661,1.41
21,GGGUUUGACUGUACAGUACTT against Adamts4,-1.29
22,GGAAGUACAAACUACUAGUTT against Mcmbp,-0.393

row,Sequence,z-score
1,GCUUAGUCGGGAGAACUUUTT against Skp2,0.81
2,CCAAAUAUGUACUUCAUGGTT against Adipor1,-0.147
3,GCUUUGAGCAGCUAGGUUATT against Tpcn2,3.78 (active)
4,GGAUGCUCUCUUAAAUGGATT against Gbp6,0.327
5,GGACUAUGAGCAGAUGAAGTT against Calcb,-0.217
6,GGACCAAGAGGACAUUACCTT against Tbl3,-0.971
7,GCAGUGGGAAUCGAUAAAGTT against Fgfr2,-0.876
8,GGAGAGGUGGUAUUGUUGGTT against Olfr1297,0.29
9,GCACUGGAAAUUGUAUAAATT against Hyal6,2.19 (active)
10,GAUGGUCAUUGAUGUCCUUTT against Rps24,-0.694
11,GGCCCAACAAUACCUGCUGTT against Rgs17,-1.5
12,CGAGCUUAUGCUGAAACCATT against 3830417A13Rik,-2.45 (active)
13,GGUUUCCUGAAGUUUUCAATT against Gnaz,3.08 (active)
14,GCGGCAAGAUUAAUAAGUCTT against Mpzl1,0.798
15,GGCACUGAGGUUGUUCAGGTT against Eif3h,0.806
16,CGAAAAUAUGGAUACUACUTT against Ippk,0.732
17,GGAUCCUGCAUCUUAUAGUTT against Tcstv3,0.468
18,CCGCGCCGUUGAUUCAUUUTT against Spata17,1.08
19,GGGAAUCCUAGACAUGCUGTT against Nphp4,-1.91
20,GUACAUUUGCUGGAGCCUCTT against Hps6,0.395
21,CGUGAUUUCAGUGAGGGUGTT against Tarsl2,0.996
22,CCAGUUAAACACAUUAGCCTT against Mxra8,-0.373

row,Sequence,z-score
1,GGCUGUAUACCAAUAAAAATT against B4galt6,-0.855
2,GCAAGCACGUCAGAAUCUCTT against Pln,2.32 (active)
3,GGAAAUAGAGGAAAGAGAATT against Rbm17,-0.235
4,GCGGGAGAAGCUAAUGAAATT against Ndufs5,2.21 (active)
5,GGCUGUGGAAUGACACCAATT against Sars2,-1.01
6,CCUACCAUAGCAACACUAUTT against Kcna2,3.14 (active)
7,GCAUGGAGAGAACCUGAAATT against Trim69,-0.801
8,GGAAGAACAAAAAACCAUGTT against Sf3b2,-2.14 (active)
9,GGAAAUCGAUAGUUUCUUCTT against Olfr1302,-0.0687
10,CCAAUUCGUGUUAAGGAACTT against Riox2,0.212
11,GGUGGAAAAGUGAAAAAGGTT against Ddx18,0.158
12,GGGUAGGUAUCAAAAUAAUTT against 6030452D12Rik,0.172
13,GGGCAGCAGCAAUUUCUGUTT against Ahcyl1,1.39
14,GGAGCACAAUAGUAAACUATT against Polr1a,2.78 (active)
15,CCCAGCUAGACAGUCUUUCTT against Il11,2.58 (active)
16,GGCCAUCUAAUGACCUUCATT against Madd,-2.7 (active)
17,GGCCUACAGCUGGAAAGAATT against Chrm1,0.418
18,GAUUGGCUUCAAUCUAGUCTT against Olfr713,0.701
19,GGCUUUCUCCCAGCAAUAGTT against Scrt1,-1.97
20,GGCAAUGUUUUUCUUGUUGTT against 9330132A10Rik,-1.12
21,GGAUGCUCAUGCUAAGCAGTT against Krt7,0.547
22,GGCACACUUGAGAAGACACTT against Cul5,-0.601

row,Sequence,z-score
1,GGAAAAUGUUGAAGUGGAATT against Ndufa5,-0.805
2,GCUGAACGUGAGAUUGUGCTT against Acta1,1.33
3,GGAGGAGUUUCGCUACGGATT against Sars2,-0.00587
4,GGUCAGAAAUUCUAAGUUGTT against Gpatch2,1.09
5,CCUUACACUAAGAAAAAGGTT against Rad50,-0.0689
6,GGCCUACGAACAGGUCAUGTT against Foxa2,0.0835
7,GGGUUGUCGUUCAGUUUACTT against Art2a,2.8 (active)
8,GAGAUGUCCGAAAUGCCAATT against Smco4,1.73
9,GGUGACCAGCUCCAUUUCUTT against Ccn5,2.61 (active)
10,GGAUUGUAAUAAUGGAGCCTT against H2-M10.4,2.94 (active)
11,GAACGGGUUACCAUGUGGUTT against Xkr9,0.546
12,GGACAUACAAAUCUUCAUUTT against Mta2,0.886
13,GGCUCAAGCGAAAAGCAGATT against Serping1,-0.46
14,GGAAUUAUGAACAAAUUGCTT against H2-M9,0.702
15,UUUAUACUUCCCUGAUUUUTT against Olfr943,-0.409
16,GCAUCUACUCCCUAUAGACTT against Nin,0.322
17,GGAGUAUGGCGAAUUCUAUTT against Hsp90ab1,1.34
18,GGACGAACUCAUCAACAGUTT against Gtf2ird1,-0.00436
19,GCAAAACCUAACUAUGUUUTT against Mterf3,-0.879
20,GGGAAAGAAUGGUGUGGAATT against Dlx4,-1.97
